Measurements as given in PubChem BioAssay (NCI).
The panel holds about 83,000 compounds, 20% with a hit somewhere; the sample as a whole holds those more often.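 A percent growth of 40 corresponds to 60% growth inhibition; 0 means no net growth; -100 means all cells died. Active threshold: below 10.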 The source made the active and inactive calls.

test system: HL-60(TB) leukemia; assay: NCI-60 one-dose screen, 48 h (100 = growth as untreated, 0 = no growth, -100 = all killed); conditions: 10 µM unless noted

Compound | growth
CCCCCCCS(=O)(=O)N1CCCC(C(=O)Nc2nc3ccc(NC(=O)c4ccc(F)c(OC)c4F)cc3s2)C1 (configuration not stated) | 66.7% (inactive)
Cn1cc(-c2nnc(N)nc2-c2c[nH]c3ccccc23)c2cccnc21 | 13.5% (inactive)
Cc1cc(C(NC(=O)CCCCCNc2cccc3c2C(=O)N(C2CCC(=O)CC2=O)C3=O)c2cccc(N(C)C)c2)c(O)c2ncccc12 (configuration not stated) | -15.3% (active)
COc1ccc(Nc2nc(N)n(Cc3cccc(Br)c3)n2)cc1 | -11.4% (active)
O=C(Cn1c(/C=C/c2ccccc2)nc2ccccc2c1=O)Nc1ccccc1 | 64.7% (inactive)
COc1ccc(C2=NN(C(C)=O)C(c3ccc(OCc4ccc(Cl)cc4)c(OC)c3)C2)cc1OC (configuration not stated) | 34.6% (inactive)
CCCCC[C@@H]1C/C=C(\C)[C@@H](O)C(C)(C)C(=O)[C@@H](C)/C=C(\C)[C@@H]2C[C@H](O)C[C@](O)(CC(=O)O1)O2 | 11.8% (inactive)
CN(C)C(=O)c1cc(-c2ccc3ncnc(N4CCc5cc(F)c(Cl)cc54)c3c2)cnc1N | -73.8% (active)
COc1ccccc1[C@H]1C(C(=O)c2ccc(Cl)cc2)C2(N[C@@H]1c1ccccc1)C(=O)Nc1ccc(Cl)cc12 (some centres not stated) | -25.1% (active)
COc1sc(/C=N/NC(=O)c2[nH]c3ccc(Br)cc3c2-c2ccccc2)cc1Cl | -42.8% (active)
N#Cc1c(NC(=O)N2CCOCC2)n(-c2ccc(OC(F)(F)F)cc2)c2cc(F)ccc12 | 91.2% (inactive)
CNc1nc2ccccc2n2c(-c3ccc(O)c(O)c3)cnc12 | -19.6% (active)
COC(=O)CNC(=O)COc1c(OC)c(OC)cc2oc(-c3cccc(C(=O)Nc4ccc(Cl)cc4)c3)cc(=O)c12 | 101% (inactive)
O=C1Nc2cc(-c3ccc(NC(=O)c4cccc([N+](=O)[O-])c4)cc3)ccc2/C1=C/c1ccc[nH]1 | 106% (inactive)
O=C(O)CCN1C(=O)/C(=C/C=C/c2ccc([N+](=O)[O-])o2)SC1=S | -11% (active)
COc1ccc(C(=O)NNC(=O)CSc2nc3sc4c(c3c(=O)n2-c2ccc(Cl)cc2)CCCC4)cc1 | 64.5% (inactive)
Cc1ccc(NCC(=O)Cn2cc(COc3ccc(C=Nc4cnc5ccccc5c4)cc3)nn2)cc1 | 101% (inactive)
CN(CCF)c1ccc(/C=C/C(=O)c2ccc(N)cc2O)cc1 | 58% (inactive)
Clc1ccc2c(N/N=C/c3c[nH]c4ccc(Br)cc34)ccnc2c1 | -74.7% (active)
O=C(Nc1ccc(I)cc1)Nc1nc2ccc([N+](=O)[O-])cc2s1 | -37.3% (active)
CC1=C(C#N)C2=NNCC(c3ccccc3)=NN2C(c2ccccc2)=C1 | 138% (inactive)
O=C(CSc1nnc(-c2ccc(-c3nc4ccc(Cl)cc4[nH]3)cc2)o1)Nc1ccc(Cl)cc1 | 4.27% (active)
C[C@@H](Nc1c(C#N)cnc2ccc(-c3cnc4[nH]ncc4c3)cc12)c1ccccc1 | 35.2% (inactive)
COc1ccc(CN2[C@@H](C(=O)NCc3ccc(C(=O)NO)cc3)Cc3c([nH]c4ccccc34)[C@@H]2C2CC2)cc1 | -8.06% (active)
CC(=O)c1c(N)c(C#N)cn1-c1ccc(Cl)cc1Cl | 102% (inactive)
CC(C)(C)OC(=O)/C=C/c1cccc2c1C(=O)NC(C)(c1cc3cc(Cl)ccc3oc1=O)N2 (configuration not stated) | -6.16% (active)
COc1ccc2[nH]c(O)c(N=Nc3nc(-c4ccccc4)cs3)c2c1 | 71.6% (inactive)
